Data from PubChem BioAssay AID1159580 (chemical genetic matrix, 2015).
Out of some 5,500 compounds screened, about 2,000 (36%) were called active. Roughly 18% stayed inconclusive and do not appear here. No stated cut-off is given here; in the data, active means normalized growth mostly below about 0.91 (no sharp cut-off); inconclusive means no clear call, values can overlap the other calls; inactive means mostly above about 0.92. Some of the results follow.

Experiment: chemical genetic growth profiling, strain panel (AID 1159580);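 further: tested at 20 µM; growth read once vehicle control cultures reached saturation at 30 °C; 1 = growth at the plate median or of vehicle wells; lower values mean less growth of the strain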
Conditions: growth OD

Measured: normalized growth

C#C[C@]1(O)CCC2C3CCC4=CC(=O)CC[C@@H]4C3CC[C@@]21C (some centres undefined)
inactive: S. cerevisiae deletion strains, locus YJR066W, strain TOR1, hits give low values 0.909 | S. cerevisiae deletion strains, locus YKL009W, strain mrt4, hits give low values 0.954 | S. cerevisiae deletion strains, locus YKL068W, hits give low values 0.989 | S. cerevisiae deletion strains, locus YKL085W, strain MDH1 (second series), hits give low values 0.986 | S. cerevisiae deletion strains, locus YKL085W, strain MDH1, hits give low values 0.986 | S. cerevisiae deletion strains, locus YKL160W, strain elf1, hits give low values 1.01 | S. cerevisiae deletion strains, locus YKL190W, strain CNB1, hits give low values 0.977 | S. cerevisiae deletion strains, locus YKR001C, strain vps1, hits give low values 0.946 | S. cerevisiae deletion strains, locus YKR026C, strain gcn3, hits give low values 0.979 | S. cerevisiae deletion strains, locus YKR091W, strain srl3, hits give low values 0.982 | S. cerevisiae deletion strains, locus YLL001W, strain dnm1, hits give low values 0.972 | S. cerevisiae deletion strains, locus YLL026W, hits give low values 0.994 | S. cerevisiae deletion strains, locus YLL041C, strain sdh2, hits give low values 0.974 | S. cerevisiae deletion strains, locus YLR027C, strain aat2, hits give low values 0.983 | S. cerevisiae deletion strains, locus YLR039C, strain RIC1, hits give low values 0.862 | S. cerevisiae deletion strains, locus YLR058C, strain SHM2, hits give low values 0.989 | S. cerevisiae deletion strains, locus YLR102C, strain apc9, hits give low values 0.978 | S. cerevisiae deletion strains, locus YLR113W, strain HOG1, hits give low values 0.958 | S. cerevisiae deletion strains, locus YLR221C, strain rsa3, hits give low values 0.991 | S. cerevisiae deletion strains, locus YLR258W, strain gsy2, hits give low values 0.993 | S. cerevisiae deletion strains, locus YLR262C, strain YPT6 (second series), hits give low values 0.916 | S. cerevisiae deletion strains, locus YLR262C, strain YPT6, hits give low values 0.818 | S. cerevisiae deletion strains, locus YLR268W, strain sec22, hits give low values 0.94 | S. cerevisiae deletion strains, locus YLR320W, strain mms22, hits give low values 0.98 | S. cerevisiae deletion strains, locus YLR330W, strain CHS5, hits give low values 0.995 | S. cerevisiae deletion strains, locus YLR342W, strain FKS1 (second series), hits give low values 0.923 | S. cerevisiae deletion strains, locus YLR342W, strain FKS1, hits give low values 0.976 | S. cerevisiae deletion strains, locus YLR357W, strain rsc2, hits give low values 0.988 | S. cerevisiae deletion strains, locus YLR370C, strain arc18, hits give low values 0.969 | S. cerevisiae deletion strains, locus YLR371W, strain rom2, hits give low values 0.983 | S. cerevisiae deletion strains, locus YLR384C, strain iki3, hits give low values 0.982 | S. cerevisiae deletion strains, locus YLR418C, strain cdc73, hits give low values 0.915 | S. cerevisiae deletion strains, locus YML016C, strain PPZ1, hits give low values 0.991 | S. cerevisiae deletion strains, locus YML032C, strain rad52, hits give low values 0.978 | S. cerevisiae deletion strains, locus YML120C, strain ndi1, hits give low values 0.977 | S. cerevisiae deletion strains, locus YML124C, strain tub3, hits give low values 0.98 | S. cerevisiae deletion strains, locus YMR058W, strain fet3, hits give low values 0.965 | S. cerevisiae deletion strains, locus YMR078C, strain ctf18, hits give low values 0.964 | S. cerevisiae deletion strains, locus YMR125W, strain sto1, hits give low values 0.995 | S. cerevisiae deletion strains, locus YMR129W, hits give low values 0.974 | S. cerevisiae deletion strains, locus YMR205C, strain PFK2, hits give low values 0.985 | S. cerevisiae deletion strains, locus YMR223W, strain ubp8, hits give low values 0.971 | S. cerevisiae deletion strains, locus YMR231W, strain pep5, hits give low values 0.981 | S. cerevisiae deletion strains, locus YMR307W, strain GAS1, hits give low values 0.874 | S. cerevisiae deletion strains, locus YNL067W, strain RPL9B, hits give low values 0.969 | S. cerevisiae deletion strains, locus YNL071W, strain lat1, hits give low values 0.964 | S. cerevisiae deletion strains, locus YNL128W, strain TEP1, hits give low values 0.992 | S. cerevisiae deletion strains, locus YNL183C, strain NPR1, hits give low values 0.924 | S. cerevisiae deletion strains, locus YNL209W, strain ssb2, hits give low values 0.997 | S. cerevisiae deletion strains, locus YNL233W, strain BNI4, hits give low values 0.996 | S. cerevisiae deletion strains, locus YNL248C, strain rpa49, hits give low values 0.985 | S. cerevisiae deletion strains, locus YNL250W, strain rad50, hits give low values 0.981 | S. cerevisiae deletion strains, locus YNL271C, strain bni1, hits give low values 0.964 | S. cerevisiae deletion strains, locus YNL298W, strain CLA4, hits give low values 0.976 | S. cerevisiae deletion strains, locus YNL322C, strain KRE1 (second series), hits give low values 0.98 | S. cerevisiae deletion strains, locus YNR049C, strain mso1, hits give low values 0.984 | S. cerevisiae deletion strains, locus YNR052C, strain pop2, hits give low values 0.97 | S. cerevisiae deletion strains, locus YOL006C, strain TOP1, hits give low values 0.919 | S. cerevisiae deletion strains, locus YOL012C, strain htz1 1.68 | S. cerevisiae deletion strains, locus YOL147C, strain pex11, hits give low values 0.983 | S. cerevisiae deletion strains, locus YOR001W, strain rrp6, hits give low values 0.943 | S. cerevisiae deletion strains, locus YOR061W, strain CKA2, hits give low values 0.985 | S. cerevisiae deletion strains, locus YOR069W, strain VPS5, hits give low values 0.988 | S. cerevisiae deletion strains, locus YOR070C, strain gyp1, hits give low values 0.986 | S. cerevisiae deletion strains, locus YOR080W, strain dia2, hits give low values 0.994 | S. cerevisiae deletion strains, locus YOR083W, strain WHI5, hits give low values 1.03 | S. cerevisiae deletion strains, locus YOR106W, strain vam3, hits give low values 0.999 | S. cerevisiae deletion strains, locus YOR136W, strain idh2, hits give low values 0.997 | S. cerevisiae deletion strains, locus YOR144C, strain elg1, hits give low values 0.98 | S. cerevisiae deletion strains, locus YOR231W, strain MKK1, hits give low values 0.984 | S. cerevisiae deletion strains, locus YOR265W, strain rbl2, hits give low values 0.983 | S. cerevisiae deletion strains, locus YOR270C, strain vph1, hits give low values 0.901 | S. cerevisiae deletion strains, locus YOR290C, strain snf2, hits give low values 0.981 | S. cerevisiae deletion strains, locus YOR316C, strain cot1, hits give low values 0.978 | S. cerevisiae deletion strains, locus YPL051W, strain arl3, hits give low values 0.986 | S. cerevisiae deletion strains, locus YPL055C, strain LGE1, hits give low values 0.997 | S. cerevisiae deletion strains, locus YPL078C, strain atp4, hits give low values 0.974 | S. cerevisiae deletion strains, locus YPL106C, strain sse1, hits give low values 1.06 | S. cerevisiae deletion strains, locus YPL240C, strain hsp82, hits give low values 0.991 | S. cerevisiae deletion strains, locus YPL241C, strain CIN2, hits give low values 0.996 | S. cerevisiae deletion strains, locus YPL256C, strain CLN2, hits give low values 0.942 | S. cerevisiae deletion strains, locus YPR119W, strain clb2, hits give low values 0.982 | S. cerevisiae deletion strains, locus YPR141C, strain kar3, hits give low values 0.982 | S. cerevisiae deletion strains, locus YPR163C, strain tif3, hits give low values 0.986 | S. cerevisiae deletion strains, locus YPR167C, strain met16, hits give low values 0.977 | S. cerevisiae deletion strains, strain wtn01, hits give low values 0.962 | S. cerevisiae strains, strain wild type, hits give low values 0.986
active: S. cerevisiae deletion strains, locus YNL307C, strain MCK1, hits give low values 0.902 | S. cerevisiae deletion strains, locus YOR184W, strain ser1, hits give low values 0.848
